Measurements reported in the supplement of paper PMC6555819.

Tests used:
Assay in all cases: PBM binding z-score (relative to random genomic background probes); higher = stronger binding; sequences stand for … in GC…GCGATTGACAGCGTAGAATGAAGG
[1] = system: RARb homodimer (NR concentration 270 nM)
How it was run: (§1)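 On custom Agilent 4×180K arrays, double-stranded probes with 34-nt variable regions carried direct-repeat seeds, single-nucleotide variants, half-site ablations or random human genomic background. Ligand-free nuclear receptor dimers were applied for 1 h, and binding was read with antibodies against each partner (one per run). Binding z-scores come from regression-normalized fluorescence, with the random background probes as reference.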

[2] = system: RARg:RXRa (NR concentration 270 nM, RXRa partner concentration 90 nM)
How it was run: as §1

[3] = system: RARg homodimer (NR concentration 270 nM)
How it was run: as §1

[4] = system: RXRa DBDmut IVT, anti-RXR (DBD mutation: RXRa K156A/R161A, NR concentration 90 nM)
How it was run: as §1

[5] = system: RXRa homodimer (NR concentration 180 nM)
How it was run: as §1

[6] = system: THRa:RXRa (NR concentration 90 nM, RXRa partner concentration 90 nM)
How it was run: as §1

[7] = system: THRa homodimer (NR concentration 90 nM)
How it was run: as §1

[8] = system: VDR:RXRa (NR concentration 270 nM, RXRa partner concentration 90 nM)
How it was run: as §1

[9] = system: VDR homodimer (NR concentration 270 nM)
How it was run: as §1

TGTCAAAGTTCAAAGGTAACGTACGTATCCACAC
PBM binding z-score [1]: 3.77
PBM binding z-score [2]: 6.34
PBM binding z-score [3]: 5.94
PBM binding z-score [4]: 4.49
PBM binding z-score [5]: 6.98
PBM binding z-score [6]: 2.98
PBM binding z-score [7]: 0.0494
PBM binding z-score [8]: 5.05
PBM binding z-score [9]: 4.29

CATACAGGGTCAGATAGGCCAGAGTAGGGACGGC
PBM binding z-score [1]: 2.99
PBM binding z-score [2]: 4.18
PBM binding z-score [3]: 4.16
PBM binding z-score [4]: 1.83
PBM binding z-score [5]: 3.75
PBM binding z-score [6]: 2.81
PBM binding z-score [7]: 0.777
PBM binding z-score [8]: 3.2
PBM binding z-score [9]: 1.47

CGAGCGAGGGCATGAGTTGATAGCAAATGCCGAT
PBM binding z-score [1]: 0.657
PBM binding z-score [2]: 1.14
PBM binding z-score [3]: 1.22
PBM binding z-score [4]: 2.15
PBM binding z-score [5]: 1.19
PBM binding z-score [6]: 0.963
PBM binding z-score [7]: -0.509
PBM binding z-score [8]: 1.3
PBM binding z-score [9]: 1.46

AGAATGAGGTTATACGTAGACCAGGGAAGAAAGT
PBM binding z-score [1]: 0.866
PBM binding z-score [2]: 1.63
PBM binding z-score [3]: 1.19
PBM binding z-score [4]: 1.61
PBM binding z-score [5]: 2.16
PBM binding z-score [6]: 1.98
PBM binding z-score [7]: 0.296
PBM binding z-score [8]: 1.18
PBM binding z-score [9]: 0.999

CATACAGGGTCAGCTAGGGCAGAGTAGGGACGGC
PBM binding z-score [1]: 3.44
PBM binding z-score [2]: 4.4
PBM binding z-score [3]: 4.87
PBM binding z-score [4]: 1.33
PBM binding z-score [5]: 4.24
PBM binding z-score [6]: 3.69
PBM binding z-score [7]: 0.984
PBM binding z-score [8]: 4.55
PBM binding z-score [9]: 2.1

TCTATTAGTTCAAGGGCAACCGACGAGTCCGTTT
PBM binding z-score [1]: 2.81
PBM binding z-score [2]: 2.08
PBM binding z-score [3]: 2.62
PBM binding z-score [4]: 2.6
PBM binding z-score [5]: 1.58
PBM binding z-score [6]: 1.92
PBM binding z-score [7]: 1.36
PBM binding z-score [8]: 2.38
PBM binding z-score [9]: 3.41

ACTAGCAGGCCAAGGGTCACTCAGGATTAGTCCG
PBM binding z-score [1]: 3.78
PBM binding z-score [2]: 4.35
PBM binding z-score [3]: 3.59
PBM binding z-score [4]: 0.461
PBM binding z-score [5]: 4.24
PBM binding z-score [6]: 2.7
PBM binding z-score [7]: 0.0494
PBM binding z-score [8]: 3.03
PBM binding z-score [9]: 1.22

ACTATTAGTTGAGACGAGGGCAACCTATAGGTTG
PBM binding z-score [1]: 1.39
PBM binding z-score [2]: 0.509
PBM binding z-score [3]: 0.764
PBM binding z-score [4]: 0.356
PBM binding z-score [5]: 0.544
PBM binding z-score [6]: 2.63
PBM binding z-score [7]: 0.429
PBM binding z-score [8]: 0.781
PBM binding z-score [9]: 0.902

CCTGGCAGGCCAATCTGGGTCACTCAAGGCTTGA
PBM binding z-score [1]: 2.28
PBM binding z-score [2]: 1.11
PBM binding z-score [3]: 1.5
PBM binding z-score [4]: -0.376
PBM binding z-score [5]: 0.545
PBM binding z-score [6]: 3.8
PBM binding z-score [7]: 0.481
PBM binding z-score [8]: 0.406
PBM binding z-score [9]: -0.15

GCTATTAGTTGAAAGGGCAACCAAATGATTCTCG
PBM binding z-score [1]: 2.12
PBM binding z-score [2]: 1.54
PBM binding z-score [3]: 1.36
PBM binding z-score [4]: 1
PBM binding z-score [5]: 1.26
PBM binding z-score [6]: 0.682
PBM binding z-score [7]: -0.397
PBM binding z-score [8]: 0.604
PBM binding z-score [9]: 0.22

TATACAGGGTCAAAGGCCGGAGTACGAATGTCGA
PBM binding z-score [1]: 3.45
PBM binding z-score [2]: 5.49
PBM binding z-score [3]: 4.9
PBM binding z-score [4]: 2.94
PBM binding z-score [5]: 6.66
PBM binding z-score [6]: 3.34
PBM binding z-score [7]: 0.872
PBM binding z-score [8]: 4.5
PBM binding z-score [9]: 3.02

TCTCGGAGGACACGAAAGGTCAGCGCTCGACATC
PBM binding z-score [1]: 4.96
PBM binding z-score [2]: 5.25
PBM binding z-score [3]: 6.15
PBM binding z-score [4]: 1.39
PBM binding z-score [5]: 4.52
PBM binding z-score [6]: 3.89
PBM binding z-score [7]: 1.76
PBM binding z-score [8]: 3.67
PBM binding z-score [9]: 1.13

GATACAGGGTCAGCTAGAAGCCAGAGTATGGAAA
PBM binding z-score [1]: 2.56
PBM binding z-score [2]: 4.59
PBM binding z-score [3]: 4.35
PBM binding z-score [4]: 1.28
PBM binding z-score [5]: 4.19
PBM binding z-score [6]: 2.53
PBM binding z-score [7]: 0.406
PBM binding z-score [8]: 2.11
PBM binding z-score [9]: 0.338
